# Screens: PubChem BioAssay, National Center for Advancing Translational Sciences (NCATS)
# Sampled rows, rich in hits. Any-hit rate of the full collection: about 2.4%.
# POLH inh: inhibitors of human DNA polymerase eta | recombinant Pol eta, fluorescent DNA replication assay | Potency, µM (highest dose often 114 µM), inactives show at the top dose activity change, negative = inhibition, usual class: inhibitors | 1.2% of 390,000 active | AID 588591; further: on the % scale 0 is the no-effect control and ±100 the full control effect
# Target sequence (Q9Y253 whole entry, looked up): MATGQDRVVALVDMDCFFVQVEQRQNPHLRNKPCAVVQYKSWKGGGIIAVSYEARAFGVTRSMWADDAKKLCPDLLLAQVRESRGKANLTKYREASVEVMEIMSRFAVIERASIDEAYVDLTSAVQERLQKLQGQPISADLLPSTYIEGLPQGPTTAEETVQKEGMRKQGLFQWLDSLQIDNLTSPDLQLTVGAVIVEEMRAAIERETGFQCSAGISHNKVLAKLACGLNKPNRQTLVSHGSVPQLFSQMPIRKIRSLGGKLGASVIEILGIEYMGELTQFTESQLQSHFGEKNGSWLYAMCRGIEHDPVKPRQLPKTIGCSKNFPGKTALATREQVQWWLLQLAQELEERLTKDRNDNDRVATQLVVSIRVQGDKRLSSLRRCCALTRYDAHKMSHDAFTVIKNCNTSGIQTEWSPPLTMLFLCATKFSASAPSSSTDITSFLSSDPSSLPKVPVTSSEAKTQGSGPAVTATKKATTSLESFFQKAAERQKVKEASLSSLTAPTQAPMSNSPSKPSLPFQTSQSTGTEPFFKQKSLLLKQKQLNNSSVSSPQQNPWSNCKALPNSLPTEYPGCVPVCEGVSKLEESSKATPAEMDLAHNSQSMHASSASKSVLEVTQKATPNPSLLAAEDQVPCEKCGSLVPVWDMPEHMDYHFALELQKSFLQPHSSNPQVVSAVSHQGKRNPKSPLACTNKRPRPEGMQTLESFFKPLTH
#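 Pol eta (10 nM) was preincubated with compounds for 15 min at room temperature, after which fluorescent replication substrate (50 nM final) was added to start the reaction. Fluorescence was read kinetically at 0 and 10 min.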
# GLS inhibitor: inhibitors of human glutaminase (GLS). Potency, µM (titrated, usually from 45.5 µM), for the others: at the top dose activity change, negative = inhibition, most hits filed as inhibitors. 0.21% of 410,000 active. O94925. GLS enzymatic activity, qHTS titration; further: on the % scale 0 is the no-effect control and ±100 the full control effect
#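 Compounds were pin-transferred onto hKGA, after which L-glutamine (1 mM solution) and a detection mix of glutamate oxidase, HRP and Amplex Red were added. Initial and 30 min RT fluorescence reads were collected.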
# Pol iota inh: inhibitors of human DNA polymerase iota; Q9UNA4; Pol iota fluorescent replication assay, 10 min; 1% of 390,000 active; Potency, µM (titrated, usually from 115 µM), for the others: at the highest dose activity, negative = inhibition, most hits filed as inhibitors; AID 588590
#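 Fluorescent replication assay read twice, at 0 min and 10 min after adding 50 nM (final) substrate. Enzyme (10 nM) and compounds were first incubated 15 min at room temperature; enzyme-free buffer wells were negative controls.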
# Pol beta inh: inhibitors of human DNA polymerase beta; P06746; Pol beta primer extension/strand displacement, fluorescence kinetic; Potency, µM (series often up to 114 µM), for the others: top-dose activity change, negative = inhibition, most hits filed as inhibitors; 1.3% of 340,000 active; AID 485314; further: on the % scale 0 is the no-effect control and ±100 the full control effect
#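 Curves were derived by four-parameter Hill fits of normalized qHTS data. The kinetic fluorescent primer-extension read was taken at 0 and 10 min after 50 nM substrate, following a 15 min room-temperature preincubation of 10 nM enzyme with compounds.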
# Pol kappa inh: blocks human DNA polymerase kappa activity; Q9UBT6; purified Pol kappa, fluorescent DNA synthesis assay, 10 min; Potency, µM (series often up to 107 µM), inactives show top-dose activity, negative = inhibition, actives largely listed as inhibitors; 0.53% of 400,000 active; AID 588579; further: on the % scale 0 is the no-effect control and ±100 the full control effect
#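 Activity was followed as the change in fluorescence between reads at 0 and 10 min after starting the reaction with 50 nM substrate. Beforehand, 10 nM polymerase had been preincubated with compound for 15 min at room temperature.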
# APEX1 inh: APE1 (human) endonuclease inhibition; 0.35% of 350,000 active; Potency, µM (series often up to 65.8 µM), for the others: at the top dose activity change, negative = inhibition, most hits filed as inhibitors; recombinant APE1, TAMRA/BHQ-2 abasic DNA cleavage fluorescence;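 further: plate controls were vehicle for no effect and reference inhibitor for full effect; nearly all actives have a fitted effect of over 55% in size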
#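 Quantitative HTS: incision of a TAMRA/BHQ-2 double-stranded substrate bearing a tetrahydrofuran abasic site by 0.75 nM APE1 raises fluorescence. Substrate 50 nM final, added after 15 min compound preincubation at room temperature; progress as third-minus-first kinetic read difference.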
# Starred values were filed as active, the others as inactive; u = inconclusive; x = not tested or not shown; ! = a repeat was not active; [ ] = dose if it differs, or a comment. The call rests on the fitted dose curve; in most records, active means well fitted curve in the direction sought with a large enough effect; inconclusive means small, poorly fitted or top-dose-only effect, or another doubt; inactive means no such curve, though single readings can be large; an effect the other way counts as inactive or inconclusive. Potency means the concentration at half of the fitted maximal effect.
SMILES,POLH inh,GLS inhibitor,Pol iota inh,Pol beta inh,Pol kappa inh,APEX1 inh
CN=c1scc(-c2ccccc2F)n1/N=C/c1ccc(O)c(O)c1O,u,-30%,u,1.4µM*,u,10µM*
COc1cc(OC)cc(C(=O)N[C@H](C(=O)OCC(=O)Nc2sccc2C#N)C(C)C)c1,50µM*,5%,u,u,u,u
COC(=O)C1=C(C)N(CCCC(=O)O)C(=O)NC1c1cc2c(cc1[N+](=O)[O-])OCO2 (stereo unspecified),50µM*,2%,13µM*,10µM*,45µM*,u
COc1ccccc1/C=C(/CC(=O)NCc1ccccc1)c1nc2ccccc2s1,u,2%,-5%,20µM*,-31%,2%
O=S1(=O)CC(N2CC=CC2)CN1C1CCCCC1 (stereo unspecified),x,11µM*,x,x,x,x
COc1ccc(C=O)cc1COc1ccc(F)cc1F,u,-4%,u,18µM*,-24%,3%
COC(=O)c1c(C(=O)OC)n(CCCN)c2ccc(C)cc12,-6%,-1%,-12%,9%,-12%,3%
O=C(/C=C/c1ccccc1Cl)c1cccnc1,1%,6%,40µM*,-5%,-1%,4%
COc1cccc(CNC(=O)C2(c3cccs3)CCOCC2)c1,-10%,3%,15%,-23%,-7%[60.1 µM],x
CC(C)CCN(Cc1ccco1)C(=O)c1cc2c(Cl)nc3ccccc3c2s1,-25%,-1%,40%,3%,-4%,x
Cc1oc(C(=O)O)cc1COc1cccc2ccccc12,-3%,7%,-1%,-1%,-12%,-5%
CC1=NNC(=O)/C1=C\c1cn(-c2ccccc2)nc1-c1ccc(F)cc1,-8%,5%,25µM*,6%,-9%,1%
CN(CCO)c1cc(Sc2nc3ccccc3s2)c2nonc2c1[N+](=O)[O-],-14%,23%,22µM*,8%,-16%,-4%
CCc1ccc(NC(=O)COc2ccc(/C=C(/C#N)c3nc4ccccc4[nH]3)cc2OC)cc1,u,13%,14%,u,-28%,0%
COc1ccc(N=C2S/C(=C\c3ccc(OCC(=O)O)cc3)C(=O)N2CCc2c[nH]c3ccccc23)cc1,-19%,10µM*,u,4µM*,16µM*,10%
COc1c(O)c(O)cc2c1oc1c3ccccc3oc(=O)c21,x,x,x,x,x,28µM*
O=C1C=C(O)CC(c2ccc(Cl)cc2)C1 (stereo unspecified),u,2%,1%,50µM*,-9%,-3%
CCCCCCCCc1nnc(NC(=O)c2ccco2)s1,-12%,-1%,-3%,35µM*,-7%,1%
COc1c(Br)cc(/C=N/n2c(-c3ccccc3)n[nH]c2=S)c(O)c1Br,79µM*,15%,u,3.5µM*,2µM*,0%
O=c1c2c3c(sc2nnn1Cc1ccc(Br)cc1)CCCC3,-2%,11%,-4%,u,-7%,x
CCOC(=O)C1CCCN(C(=O)c2ccc3c(c2)CCO3)CC1 (stereo unspecified),x,-3%,x,x,x,x
O=C(Cc1csc2ccccc12)NCC1CC1,x,-26%,x,x,x,x
O=C(O)CCC(=O)N1CCc2cc(S(=O)(=O)N3CCCCC3)ccc21,-7%,-15%,9%,35%,-11%,6%
CC(C)(C)c1ccc(-c2nc(SCCOc3ccc(Cl)cc3)n3[nH]c(=O)cc3n2)cc1,50µM*,u,11%,u,-19%,x
CCOc1cc(C2NC(=S)NC(C)=C2C(=O)Nc2ccccc2)ccc1O (stereo unspecified),-8%,u,8%,7%,-8%,21%
SMILES,POLH inh,GLS inhibitor,Pol iota inh,Pol beta inh,Pol kappa inh,APEX1 inh
C[C@H](NC(=O)C1CC(=O)N(c2ccc3c(c2)OCCO3)C1)C(=O)NC1CCCC1 (stereo partly specified),-19%,0%,15%,29%,2%,19%
Cc1cc(C)cc(N=Cc2ccc([N+](=O)[O-])s2)c1,32µM*,25%,79µM*,u,-19%,9%
CCOC(=O)CN1C(=O)N[C@@H](c2cccc(F)c2)C(C(C)=O)=C1C,-10%,2%,17%,x,4%,-2%[12.4 µM]
N#CC1=C(c2ccc(-c3ccccc3)cc2)COC1=O,89µM*,1%,u,u,-21%,-3%
COc1cc(/C=N/NC(=O)c2sc(N)c(C#N)c2C)cc(Br)c1O,u,1%,u,-14%,-24%,-5%
Cc1ccc(C(O)(C(=O)NNc2ccccn2)c2ccc(C)cc2)cc1,1%,13µM*,93%,0%,-6%,2%
Cc1c(NS(=O)(=O)c2cccc(C(=O)O)c2)c(=O)n(-c2ccccc2)n1C,-9%,-2%,50µM*!,73%,-1%,24%
Cc1ccc(NC(=O)CSc2ncc(S(=O)(=O)c3ccc(C(C)C)cc3)c(=O)[nH]2)cc1C,u,-6%,u,20µM*,-13%,x
CCC(=O)N(CCC(c1ccc(C)cc1)c1ccco1)Cc1ccco1 (stereo unspecified),u,-5%,45µM*,25µM*,u,2%
COC(=O)c1[nH]c(=O)c2ccccc2c1OCc1ccccc1,-6%,1%,15%,-7%,-2%,3%
Cc1cc(C)n2nc3nc(N4CCCCC4)nc(-c4ccco4)c3c2n1,10µM*,u,u,10µM*,32µM*,-4%
CCCCNS(=O)(=O)c1ccc2nc(-c3cccnc3)cc(C(=O)NCCCOCC)c2c1,-17%,-1%,-15%,45µM*,-4%[60.1 µM],-2%
COc1ccc(Br)cc1CNC(=O)CN1C(=O)CCCc2ccccc21,-10%,1%,3%,29%,-9%,x
O=C1/C(=C/c2cccnc2)SC(=S)N1CC1CCCO1 (stereo unspecified),-3%,7%,104%,26%,-14%,-1%
Cc1ccnc(NS(=O)(=O)c2ccc(NC(=O)c3cc(=O)c4ccc(C)c(C)c4o3)cc2)n1,4%,-1%,-16%,1%,-2%,x
COc1ccc(OC)c(NC(=O)CSc2nc3[nH]c(=O)cc(O)c3s2)c1,u,4%,u,x,-14%,24%
COc1cc(/C=N/NC(=O)C(=O)N2CCCCCC2)ccc1O,-18%,8.9µM*,127%,28%,-2%,0%
O=[N+]([O-])c1ccc(/C=N/Nc2ncccc2[N+](=O)[O-])s1,-10%,3%,22%,x,3%,x
COc1cc(OC)cc(C(=O)Nc2nnc(NC(=S)Nc3ccccc3)s2)c1,u,12%,5%,-3%,79µM*,2%
Oc1ccc(-c2csc(Nc3cccc4ccccc34)n2)cc1O,16µM*,-16%,14µM*,u,50µM*,7%
Cc1ccc(S(=O)(=O)/N=C2/C=C(Sc3ncn[nH]3)C(=O)c3ccccc32)cc1,3.5µM*,31%,1.1µM*,u,-35%,-11%
COC(=O)/C(=C/Nc1ccc(O)cc1)[N+](=O)[O-],-10%,29%,7.1µM*,16%,-7%,-11%
